# Data: PubChem BioAssay
# Active and inactive are the calls of the source.
# What was measured:
# Lefty1 = Lefty1 binders on small-molecule microarrays, primary screen, biochemical, small-molecule microarray, 635/667 nm fluorescence (AID 1139); conditions: small-molecule microarray binding, fluorescence 635/667; higher = more signal
# [1] = system: wheat germ agglutinin (Triticum aestivum), Alexa647-labelled; test: wheat germ agglutinin binders on compound microarrays, profiling panel, artefact control for SMM control-protein annotation, biochemical, small-molecule microarray, 635/667 nm fluorescence (AID 1140); conditions: WGA-A647 binding, 635 nm fluorescence, higher = more signal;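 further: score merges 667 nm feature emission with signal to noise over triplicate slides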
# [2] = target: Luciferin 4-monooxygenase (Photinus pyralis) (UniProt P08659); test: firefly luciferase enzyme inhibitors, primary screen, biochemical, luminescence, purified enzyme, 2006 set (AID 1141); conditions: SteadyGlo luminescence, 30 min, higher = more signal, called active from +8 up or from −8 down;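 further: cell-free assay with purified firefly luciferase at 100 ng per well in PBS; test concentration not given here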
# Chain of Luciferin 4-monooxygenase (Photinus pyralis) (P08659 whole entry, looked up): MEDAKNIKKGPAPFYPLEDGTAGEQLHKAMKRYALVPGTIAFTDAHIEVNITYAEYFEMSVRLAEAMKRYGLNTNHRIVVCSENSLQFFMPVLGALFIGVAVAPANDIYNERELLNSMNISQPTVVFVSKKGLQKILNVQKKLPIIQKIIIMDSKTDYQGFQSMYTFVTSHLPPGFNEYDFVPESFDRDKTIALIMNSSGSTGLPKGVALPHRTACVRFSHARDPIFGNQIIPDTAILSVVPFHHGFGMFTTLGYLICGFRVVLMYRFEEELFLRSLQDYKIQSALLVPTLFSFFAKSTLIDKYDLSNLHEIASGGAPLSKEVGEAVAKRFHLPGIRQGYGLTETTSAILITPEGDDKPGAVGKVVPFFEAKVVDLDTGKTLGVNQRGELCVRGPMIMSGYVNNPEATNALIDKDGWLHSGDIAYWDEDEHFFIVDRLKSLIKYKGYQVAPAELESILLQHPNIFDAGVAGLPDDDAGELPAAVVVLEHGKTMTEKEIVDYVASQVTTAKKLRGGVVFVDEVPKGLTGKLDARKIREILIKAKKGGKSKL
# [3] = system: Wnt5a (protein binding on small-molecule microarray); test: Wnt5a binders on small-molecule microarray, primary screen, biophysical, 635/667 nm fluorescence (AID 1142); conditions: 635 nm fluorescence, higher = more signal;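 further: fluorescence read at 667 nm with signal to noise per printed feature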
# [4] = cell viability in Huh7 cells, primary screen, cytotoxicity control for HCV replication inhibitor project, CellTiter-Glo luminescence, basal, 48 h (AID 1143); conditions: Huh7 HCV replicon, higher = more signal, called active from +8 up or from −8 down;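 further: Huh7 hepatoma cells carrying a hepatitis C replication reporter with no stimulus; test concentration not given here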
# [5] = CREB reporter modulators without forskolin, primary screen, cell-based, PC12, CRE-LacZ reporter, unstimulated (AID 1145); conditions: no forskolin, luminescence, 4.5 h, higher = more signal, called active from +8 up or from −8 down
# [6] = CREB reporter modulators under forskolin, primary screen, cell-based, PC12, CRE-LacZ reporter, forskolin-stimulated (AID 1146); conditions: luminescence, 4.5 h, higher = more signal, called active from +8 up or from −8 down;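 further: PC12 cells with 6xCRE LacZ reporter stimulated by forskolin 10 µM; beta-galactosidase reporter signal reflecting CREB driven transcription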
# [7] = target: Streptavidin (Streptomyces avidinii) (UniProt P22629); test: streptavidin binders on small-molecule microarray, primary screen, artefact control for SMM compound annotation, biophysical, 635/667 nm fluorescence (AID 1147); conditions: streptavidin binding, higher = more signal;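 further: signal reflects streptavidin binding to arrayed compounds as a control protein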
# Chain of Streptavidin (Streptomyces avidinii) (P22629 whole entry, looked up): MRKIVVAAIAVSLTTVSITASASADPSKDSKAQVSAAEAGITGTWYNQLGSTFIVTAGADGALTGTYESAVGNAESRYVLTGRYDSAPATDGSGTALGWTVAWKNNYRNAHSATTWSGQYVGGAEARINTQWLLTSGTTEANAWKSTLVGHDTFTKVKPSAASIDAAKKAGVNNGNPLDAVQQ
# [8] = small-molecule binders of probe aInhba, primary screen, biochemical, small-molecule microarray, 635/667 nm fluorescence (AID 1148); conditions: higher = more signal;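 further: score merges 667nm spot fluorescence with signal-to-noise for antibody binding to printed compounds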
# Torsin-1A (Homo sapiens) [9] = target: Torsin-1A (Homo sapiens) (UniProt O14656); test: torsin A binders from cell lysate, primary screen, small-molecule microarray, wild-type, 635/667 nm (AID 1149); conditions: COS7 hTOR1A-WT lysate, 635 nm fluorescence, higher = more signal
# Chain of Torsin-1A (Homo sapiens) (O14656 whole entry, looked up): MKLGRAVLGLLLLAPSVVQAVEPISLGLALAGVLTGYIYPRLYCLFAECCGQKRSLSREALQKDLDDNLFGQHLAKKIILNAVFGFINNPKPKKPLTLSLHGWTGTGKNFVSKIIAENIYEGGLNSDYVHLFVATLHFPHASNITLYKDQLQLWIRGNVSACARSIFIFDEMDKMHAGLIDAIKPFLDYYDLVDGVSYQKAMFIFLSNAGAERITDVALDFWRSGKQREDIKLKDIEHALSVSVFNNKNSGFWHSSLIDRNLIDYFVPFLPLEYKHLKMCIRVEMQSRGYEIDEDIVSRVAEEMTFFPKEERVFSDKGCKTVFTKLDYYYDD
# Torsin-1A (Homo sapiens) [10] = target: Torsin-1A (Homo sapiens) (UniProt O14656); test: small-molecule binders of mutant TOR1A in lysate, primary screen, cell lysate, small-molecule microarray, COS7 lysate, 635/667 nm fluorescence (AID 1150); conditions: COS7 hTOR1A mutant lysate, 635 nm fluorescence, higher = more signal;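 further: score pools 667 nm emission and signal to noise measuring lysate protein binding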
# [11] = system: Sonic hedgehog protein (Shh); test: small-molecule binders of Shh protein, primary screen, biochemical, small-molecule microarray, 635/667 nm fluorescence (AID 1151); conditions: small-molecule microarray binding, 635 nm fluorescence; higher = more signal;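 further: Shh protein binding to compounds spotted on small-molecule microarray slides; score combines spot fluorescence intensity with signal-to-noise across triplicate slides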
# [12] = E. coli DRC41 culture turbidity changes, primary screen, E. coli filamentation inducer project, strain DRC41, OD650, 48 h (AID 1152);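 further: E. coli MC1000 strain DRC41 lacking acrAB efflux pump and sulA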; conditions: E. coli DRC41 (acrAB sulA), higher = more signal, called active from +8 up or from −8 down
# [13] = small-molecule binders of probe aLefty1, primary screen, biochemical, small-molecule microarray, 635/667 nm fluorescence (AID 1153); conditions: higher = more signal;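 further: score merges spot fluorescence with signal-to-noise ratio from the scanned slide images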
# [14] = PSAC antagonists in infected red cells, primary screen, cell-based, P. falciparum Indochina, OD700, 1 h (AID 1154); conditions: P. falciparum Indochina infected RBC osmotic lysis, higher = more signal, called active from +8 up or from −8 down
# [15] = PSAC antagonists in infected red cells, primary screen, cell-based, P. falciparum Indochina, OD700, 2 h (AID 1155);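 further: lysis reports solute entry through the parasite surface anion channel PSAC; channel blockers reduce lysis of infected cells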; conditions: P. falciparum Indochina infected erythrocytes, osmotic lysis OD700; higher = more signal, called active from +8 up or from −8 down
# [16] = osmotic lysis modulators in infected erythrocytes, primary screen, PSAC antagonist project, cell-based, P. falciparum Indochina, OD700, 3 h (AID 1156); conditions: higher = more signal, called active from +8 up or from −8 down
# [17] = PSAC antagonists in infected red cells, primary screen, cell-based, P. falciparum Indochina, OD700, 18 h (AID 1157); conditions: P. falciparum Indochina infected erythrocytes, osmotic lysis OD700, 18 h; higher = more signal, called active from +8 up or from −8 down
# [18] = modulators of S6 phosphorylation in cells, primary screen, cell-based, A549, cytoblot, luminescence, serum-stimulated (AID 1158); conditions: A549 phospho-S6 cytoblot, 5 h, higher = more signal;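 further: serum-stimulated A549 lung adenocarcinoma cells; signal is phosphorylated S6 detected by cytoblot immunostaining with HRP secondary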
# [19] = target: NADPH oxidase 2 (Homo sapiens) (UniProt P04839); test: NOX2-dependent H2O2 signal modulators, primary screen, NOX inhibitor project, cell-based, HEK293-NOX2, PMA-stimulated, Amplex Red fluorescence (AID 1159); conditions: 45 min, higher = more signal, called active from +8 up or from −8 down; further: test concentration not given here
# Chain of NADPH oxidase 2 (Homo sapiens) (P04839 whole entry, looked up): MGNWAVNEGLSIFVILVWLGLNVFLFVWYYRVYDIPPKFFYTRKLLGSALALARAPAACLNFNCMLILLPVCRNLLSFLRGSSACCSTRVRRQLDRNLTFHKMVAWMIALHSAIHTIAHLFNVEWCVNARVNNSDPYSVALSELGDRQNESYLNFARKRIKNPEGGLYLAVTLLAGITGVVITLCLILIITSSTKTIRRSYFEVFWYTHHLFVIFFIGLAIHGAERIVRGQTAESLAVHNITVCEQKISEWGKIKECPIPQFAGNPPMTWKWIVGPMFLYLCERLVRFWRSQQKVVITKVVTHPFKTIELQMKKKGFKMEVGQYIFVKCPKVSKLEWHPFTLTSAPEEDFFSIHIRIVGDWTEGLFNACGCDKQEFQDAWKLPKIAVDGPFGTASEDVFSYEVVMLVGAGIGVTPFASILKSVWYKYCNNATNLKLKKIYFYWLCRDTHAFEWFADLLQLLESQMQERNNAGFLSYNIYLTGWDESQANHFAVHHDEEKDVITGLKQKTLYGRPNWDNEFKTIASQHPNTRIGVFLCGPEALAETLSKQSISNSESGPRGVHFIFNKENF
Structure (SMILES),composite z-score (Lefty1),composite z-score [1],z-score [2],composite z-score [3],z-score [4],z-score [5],z-score [6],composite z-score [7],composite z-score [8],composite z-score (Torsin-1A (Homo sapiens) [9]),composite z-score (Torsin-1A (Homo sapiens) [10]),composite z-score [11],z-score [12],composite z-score [13],z-score [14],z-score [15],z-score [16],z-score [17],z-score [18],z-score [19]
C=CC[C@]1(C(=O)N2CCCCC2)COC(c2ccc(OCCCO)cc2)=N1,-0.45,-1.3,-2.65 (inactive),0.0945,-4.06 (inactive),1.08 (inactive),-1.78 (inactive),-0.712,-0.128,-0.273,-0.204,0.0166,0.924 (inactive),0.0391,24.9 (active),12 (active),4.37 (inactive),0.866 (inactive),0.826,-3.2 (inactive)
O=C1c2ccccc2[C@@]2(Cc3ccccc3N(CC(F)(F)F)C2=O)[C@H](c2ccc(CO)cc2)N1Cc1ccccc1C(F)(F)F,-1.87,-1.69,-0.903 (inactive),-0.388,-1.02 (inactive),-0.556 (inactive),-1.56 (inactive),-1.04,-0.224,-1.41,-0.322,-0.643,1.43 (inactive),-0.23,0.0937 (inactive),-0.926 (inactive),0.593 (inactive),-1.39 (inactive),0.936,0.0968 (inactive)
CC(C)[C@@H](C(=O)O)n1cc(-c2ccccn2)nn1,0.0234,0.957,-0.495 (inactive),-0.267,0.715 (inactive),-0.201 (inactive),0.159 (inactive),0.62,0.202,0.417,0.567,0.673,2.01 (inactive),-0.0559,-0.0828 (inactive),0.0486 (inactive),0.322 (inactive),0.0401 (inactive),0.0264,-0.847 (inactive)
COc1ccc([Si](C)(C)[C@@H]2[C@@H](CC(=O)N3CCC[C@H]3CO)O[C@]3(C(=O)N(Cc4ccc(N5CCC5=O)cc4)c4ccccc43)[C@H]2C)cc1,1.04,0.0389,-1.45 (inactive),0.0507,-1.8 (inactive),0.861 (inactive),-1.19 (inactive),0.761,0.027,0.572,0.409,1.55,0.436 (inactive),0.156,7.47 (inactive),1.49 (inactive),-0.836 (inactive),0.77 (inactive),0.127,2.99 (inactive)
CCOC(=O)C[C@H]1[C@H](OC(=O)c2cc3ccccc3oc2=O)[C@@H](NC(=O)c2ccccc2)c2cc(OCCCO)ccc2N1C(=O)Cc1ccc(OC)cc1,0.584,0.247,-0.243 (inactive),0.146,-4.64 (inactive),8.63 (active),-2.07 (inactive),0.0709,0.0464,0.151,0.098,0.251,3.12 (inactive),-0.0051,3.28 (inactive),-0.825 (inactive),0.076 (inactive),-2.29 (inactive),2.39,-0.224 (inactive)
C=C1C=C(Br)C2(OCCCO2)[C@H]2OC12 (stereo not given in full),0.743,-0.903,-0.914 (inactive),-0.093,0.15 (inactive),0.199 (inactive),0.676 (inactive),0.61,-0.128,0.639,0.495,0.411,0.659 (inactive),-0.147,-0.14 (inactive),0.146 (inactive),-0.334 (inactive),-0.12 (inactive),-0.281,0.868 (inactive)
COc1c(C)cc(-c2cc3c(c(CCc4ccccc4)n2)[Si](C(C)C)(C(C)C)OC3)cc1C,0.251,-0.442,-0.374 (inactive),-0.0652,0.236 (inactive),0.12 (inactive),-0.867 (inactive),-0.0683,0.0659,0.367,0.362,0.981,2.56 (inactive),0.112,1.18 (inactive),-0.803 (inactive),-0.428 (inactive),-1.57 (inactive),0.663,0.726 (inactive)
COc1ccc(/C=C/C(=O)c2cccc(OCC(=O)OC(C)(C)C)c2)cc1,-0.51,0.248,-2.64 (inactive),-0.132,-0.385 (inactive),0.622 (inactive),-0.588 (inactive),-0.152,-0.363,0.349,0.179,-0.139,1.42 (inactive),-0.113,30.9 (active),25.8 (active),0.746 (inactive),1.41 (inactive),0.112,-1.32 (inactive)
